Test results as given in the supplement of paper PMC12350171.
Counter-ions that a name gives are not always drawn. Values without a mark were called inactive.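 Rule for the calls: active = AUC significantly below DMSO controls by Student t-fit with adjusted P under 0.01; inactive = not significantly reduced.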

The compounds below were run on Haemophilus parainfluenzae (assay: growth AUC normalised to DMSO control (fraction of control); higher = less growth inhibition, active = hit call of the paper). Conditions: 20 µM.
How it was run: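 After two anaerobic passages, pathogens were added at a starting OD578 of 0.01 to pre-reduced mGAM plates holding compound at 20 μM with 1% DMSO; hemin and NAD were supplemented for Haemophilus parainfluenzae. Sealed with breathable membranes, plates were read at OD578 hourly for 24 h, in three biological replicates. The trapezoidal rule, applied up to the exponential-to-stationary transition, gave the growth-curve AUC, which was normalised to DMSO controls on the same plate.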
`CCCN(CCC)S(=O)(=O)c1ccc(C(=O)O)cc1` [Probenecid] was tested, and the “growth AUC normalised to DMSO control” value was 1.02.
With `CC[N+](C)(CC)CCC[n+]1c(-c2ccccc2)c2cc(N)ccc2c2ccc(N)cc21` [Propidium iodide] the “growth AUC normalised to DMSO control” value was 1.04.
In the case of `CN1C(=O)OC(C)(C)C1=O` [Trimethadione], the “growth AUC normalised to DMSO control” value is reported as 0.975.
`O=C(Nc1cccc2c(=O)cc(-c3nnn[nH]3)oc12)c1ccc(OCCCCc2ccccc2)cc1` [Pranlukast] was tested, and the “growth AUC normalised to DMSO control” value was 0.996.
`CN1CCN(C2=Nc3cc(Cl)ccc3Nc3ccccc32)CC1` [Clozapine] was tested, and the “growth AUC normalised to DMSO control” value was 1.02.
In the case of `Oc1c(Cl)cc(Cl)c2cccnc12` [Chloroxine], the “growth AUC normalised to DMSO control” value is reported as 0.114 (active).
`CCN(CC)CCOc1ccc(C(=C(Cl)c2ccccc2)c2ccccc2)cc1` [(Z,E) Clomiphene citrate] was tested, and the “growth AUC normalised to DMSO control” value was 1.02.
`Cc1cc2cc3c(C)cc(=O)oc3c(C)c2o1` [Trioxsalen] was tested, and the “growth AUC normalised to DMSO control” value was 1.02.
For `COCCCOc1ccnc(C[S+]([O-])c2nc3ccccc3[nH]2)c1C` (centres undefined) [Rabeprazole sodium salt], the “growth AUC normalised to DMSO control” value was 0.985.
`Nc1nnc(-c2cccc(Cl)c2Cl)c(N)n1` [Lamotrigine] was tested, and the “growth AUC normalised to DMSO control” value was 1.01.
For `NCCCC(O)(P(=O)(O)O)P(=O)(O)O` [Alendronate sodium], the “growth AUC normalised to DMSO control” value was 1.05.
In the case of `NS(=O)(=O)Cc1noc2ccccc12` [Zonisamide], the “growth AUC normalised to DMSO control” value is reported as 0.981.
`CCCCCCCCCCCCCCCC[N+](C)(C)CCN(Cc1ccc(OC)cc1)c1ncccn1` [Thonzonium bromide] was tested, and the “growth AUC normalised to DMSO control” value was 0.978.
For `CC(=O)N(CC(C)C(=O)O)c1c(I)cc(I)c(N)c1I` (centres undefined) [Iocetamic acid], the “growth AUC normalised to DMSO control” value was 0.965.
With `CC(=O)OCC1=C(C(=O)O)N2C(=O)[C@@H](NC(=O)Cc3cccs3)[C@H]2SC1` [Cephalothin sodium salt] the “growth AUC normalised to DMSO control” value was 0.0326 (active).
In the case of `CC#C[C@]1(O)CC[C@H]2[C@@H]3CCC4=CC(=O)CCC4=C3[C@@H](c3ccc(N(C)C)cc3)C[C@@]21C` [Mifepristone], the “growth AUC normalised to DMSO control” value is reported as 0.994.
For `CCN(CC)C(=O)/C(C#N)=C/c1cc(O)c(O)c([N+](=O)[O-])c1` [Entacapone], the “growth AUC normalised to DMSO control” value was 1.06.
With `N/C(=N\C(=O)c1nc(Cl)c(N)nc1N)NCc1ccccc1` [Benzamil hydrochloride] the “growth AUC normalised to DMSO control” value was 0.991.
In the case of `CC(C)(C)NCC(O)c1cc(O)cc(O)c1` (centres undefined) [Terbutaline hemisulfate], the “growth AUC normalised to DMSO control” value is reported as 1.06.
For `COc1cc(N)c(Cl)cc1C(=O)NC1CCN(CCCOc2ccc(F)cc2)CC1OC` (centres undefined) [Cisapride], the “growth AUC normalised to DMSO control” value was 1.03.
`CN(c1nccc(=O)[nH]1)C1CCN(c2nc3ccccc3n2Cc2ccc(F)cc2)CC1` [Mizolastine] was tested, and the “growth AUC normalised to DMSO control” value was 1.11.
For `Cc1cccc(Nc2ccncc2S(=O)(=O)NC(=O)NC(C)C)c1` [Torsemide], the “growth AUC normalised to DMSO control” value was 0.978.
With `CC(=O)OCC(=O)[C@@]12N=C(C)O[C@@H]1C[C@H]1[C@@H]3CCC4=CC(=O)C=C[C@]4(C)[C@H]3[C@@H](O)C[C@@]12C` [Deflazacort] the “growth AUC normalised to DMSO control” value was 1.02.
For `C[C@]1(Cn2ccnn2)[C@H](C(=O)O)N2C(=O)C[C@H]2S1(=O)=O` [Tazobactam], the “growth AUC normalised to DMSO control” value was 1.02.
In the case of `c1ccc2[nH]c(-c3cscn3)nc2c1` [Tiabendazole], the “growth AUC normalised to DMSO control” value is reported as 1.06.
With `C[N+](C)(CCOc1ccccc1)Cc1ccccc1.O=C([O-])c1cc2ccccc2cc1O` [Bephenium hydroxynaphthoate] the “growth AUC normalised to DMSO control” value was 1.04.
For `COc1ccc2cc([C@@H](C)C(=O)O)ccc2c1` [(R) Naproxen sodium salt], the “growth AUC normalised to DMSO control” value was 1.1.
For `CCc1cc(Cl)c(OC)c(C(=O)NC[C@@H]2CCCN2CC)c1O` [(S,-) Eticlopride hydrochloride], the “growth AUC normalised to DMSO control” value was 0.958.
In the case of `CN1CCc2cccc3c2[C@H]1Cc1ccc(O)c(O)c1-3` [R(-) Apomorphine hydrochloride hemihydrate], the “growth AUC normalised to DMSO control” value is reported as 1.05.
For `Nc1ccc(C(=O)NCC(=O)O)cc1` [Aminohippuric acid], the “growth AUC normalised to DMSO control” value was 1.
For `N=C(NCCCCCCNC(=N)NC(=N)Nc1ccc(Cl)cc1)NC(=N)Nc1ccc(Cl)cc1` [Chlorhexidine], the “growth AUC normalised to DMSO control” value was 0.139 (active).
With `CCOC(=O)C1=C(C)NC(C)=C(C(=O)OCC)C1c1ccccc1/C=C/C(=O)OC(C)(C)C` [Lacidipine] the “growth AUC normalised to DMSO control” value was 1.01.
For `COc1cc(C(=O)OCCCN2CCCN(CCCOC(=O)c3cc(OC)c(OC)c(OC)c3)CC2)cc(OC)c1OC` [Dilazep dihydrochloride], the “growth AUC normalised to DMSO control” value was 0.97.
`CN(C)CCN1C(=O)c2ccccc2N(C)c2ccccc21` [Dibenzepine hydrochloride] was tested, and the “growth AUC normalised to DMSO control” value was 0.97.
In the case of `O=C1CN(/N=C/c2ccc(-c3ccc([N+](=O)[O-])cc3)o2)C(=O)N1` [Dantrolene sodium salt], the “growth AUC normalised to DMSO control” value is reported as 1.03.
`CC(C)(C)C(=O)OCOC(=O)[C@@H]1N2C(=O)[C@@H](/N=C/N3CCCCCC3)[C@H]2SC1(C)C` [Pivmecillinam hydrochloride] was tested, and the “growth AUC normalised to DMSO control” value was 0.825.
With `COc1cc2nc(N3CCN(C(=O)C4COc5ccccc5O4)CC3)nc(N)c2cc1OC` (centres undefined) [Doxazosin mesylate] the “growth AUC normalised to DMSO control” value was 0.992.
In the case of `Cc1cc(NC(=O)C2=C(O)c3ccccc3S(=O)(=O)N2C)no1` [Isoxicam], the “growth AUC normalised to DMSO control” value is reported as 0.991.
For `C#C[C@]1(O)CC[C@H]2[C@@H]3CCC4=CC(=O)CC[C@@H]4[C@H]3CC[C@@]21C` [Norethindrone], the “growth AUC normalised to DMSO control” value was 0.989.
